The results in this text go back to PubChem BioAssay.

Unmarked numbers belong to inactive results.

The assay deals with XIP peptide (Xip251-270) binding. The assay is described as follows: XIP fragment 251-270 binding compounds – biochemical, small-molecule microarray, fluorescence 635/667 nm, 0.1 µg/mL protein, primary screen (AID 1182). As to conditions: fluorescent protein binding, 635 nm, higher = more signal, called active from +8 up or from −8 down.
Turning to `O=C1C=C[C@@H](O)[C@@H]2[C@@H]3C(=O)N(c4ccc(F)cc4F)C(=O)[C@@H]3CC[C@@H]12`, the composite z-score was 0.25.
`COc1cccc([C@H]2Oc3ccc(OC)cc3C(=NOC[C@@H](O)[C@H]3O[C@@H]4OC(C)(C)O[C@@H]4[C@H]3O)[C@@H]2O)c1`: the composite z-score is -0.815.
Turning to `COCCNC(=O)OCC1CCCC2(CC(OC(=O)NCc3ccc4c(c3)OCO4)CC(CCC(=O)N[C@@H](C)C(=O)OC)O2)O1` (stereo not given in full), the composite z-score is 0.412.
Turning to `CCOC(=O)[C@H](CC(C)C)NC(=O)CCC1CC(OC(=O)NCc2cccc3ccccc23)CC2(CCCC(COC(=O)NCC3CCCCC3)O2)O1` (stereo not given in full), the composite z-score is -0.145.
As to `CON=C1[C@H]2CCn3c(=O)n(-c4ccccc4)c(=O)n3[C@H]2[C@H](O)[C@@H]2O[C@H]12`, the composite z-score is -0.0682.
With `Cc1cc2c(nc1C)CCCN2CC(O)CN1CCCc2nc(C)c(C)cc21`, the composite z-score is 0.6.
Consider `CCc1cc2c(nc1CC)CCN(CCC(C)=NOC[C@H]1O[C@H](c3ccccc3)C=C[C@@H]1Oc1ccc(OC)cc1)C2`, for which the composite z-score is 0.248.
The value for `CO[C@H]1COC(=O)CC=C[C@H](C)[C@@H](OC)COC(=O)[C@@H](C)COC(=O)CC=C[C@@H]1C` was -0.0653; that for `CO[C@H]1COC(=O)[C@@H](C)COC(=O)[C@H](COCc2ccccc2)NC(=O)CC=C[C@H]1C` was -0.0299; that for `Cc1ccc(S(=O)(=O)N[C@H]2COC(=O)CC=C[C@H](C)[C@@H](NS(=O)(=O)c3ccc(C)cc3)COC(=O)CC=C[C@@H]2C)cc1` was 0.127.
